Experimental data from the supplement of paper PMC4206467.

What follows are compounds tested on Perkinsus marinus PRA240 (assay: ATP content (proliferation) relative to DMSO control; higher = more parasite growth (less inhibition)). Details: 20 µM; 4 days.
Description: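 Perkinsus marinus PRA240 trophozoites (2-5x10^6 cells/ml, 100 µl, 96-well) were exposed once to MMV Malaria Box compounds at 20 µM (0.1% DMSO) in triplicate. ATP content (ATPlite bioluminescence) was read at day 4 post-exposure and normalised to DMSO + cells control wells (100% activity). Compounds were identified by joining plate and well to the Malaria Box list.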

| Structure (SMILES) | ATP content |
| --- | --- |
| CC1CC(C)CN(C(=O)c2ccc(Cl)cc2Cl)C1 (stereo not given) | 135% |
| CCOc1ccc(Nc2c3ccccc3nc3ccccc23)cc1 | 159% |
| CCCCOC(=O)c1ccc(Nc2cc(C)nc3ccc(OC)cc23)cc1 | 93.9% |
| O=C(Nc1cccc(C(F)(F)F)c1)c1cc(Cl)ccc1O | 2.99% |
| O=C1c2ccccc2C2=Nc3ccccc3SC(c3cccc(F)c3)C12 (stereo not given) | 36.8% |
| CCCCCCc1cc2cc(-c3csc(C=Cc4ccccc4)n3)c(=O)oc2cc1O | 137% |
| Cc1cccc(-n2ncc3c(=O)[nH]c(-n4nc(C)cc4NC(=O)c4cc5ccccc5o4)nc32)c1 | 19% |
| O=C(Nc1ccc(N2CCCCC2)c(Cl)c1)c1ccc(Br)o1 | 33.7% |
| Brc1ccc(Nc2nc3ccccc3nc2Nc2ccc(Br)cc2)cc1 | 18.3% |
| CCN(CC)CCNc1ccnc2cc3ccccc3cc12 | 107% |
| CCOc1cc2c(cc1OCC)C(c1cc(Cl)ccc1O)NCC2 (stereo not given) | 91.6% |
| CCN(CC)CCNc1ncnc2c1[nH]c1ccc(Br)cc12 | 141% |
| COc1ccc(C(=O)NC(c2ccccc2Cl)c2cc(Cl)c3cccnc3c2O)cc1 (stereo not given) | 29.8% |
| COc1ccc(C)c2sc(N(Cc3cccnc3)C(=O)c3ccc(C#N)cc3)nc12 | 87.4% |
| COc1cc(C(=O)ON=C(N)Cc2cccc3ccccc23)cc(OC)c1OC | 87.4% |
| FC(F)(F)c1cccc(CNC2CCN(CCc3ccccc3)CC2)c1 | 95.6% |
| O=C(c1ccccc1F)N(Cc1ccc(Cl)cc1)c1ccccn1 | 59% |
| COc1ccc(C2Sc3ccccc3N=C3C2=C(O)c2ccccc23)cc1 (stereo not given) | 46.2% |
| COc1ccc(C2C(C(=O)Nc3cccc(OC)c3)c3ccccc3C(=O)N2C2CCCCC2)cc1 (stereo not given) | 94.3% |
| CCn1c(SCC(=O)Nc2cc(C(F)(F)F)ccc2Cl)nc2ccccc2c1=O | 102% |

| Structure (SMILES) | ATP content |
| --- | --- |
| Cc1ccc(C(=O)c2oc3ccc4c(C)cc(=O)oc4c3c2C)cc1 | 123% |
| O=C(Nc1ccc(-c2nc3cc4ccccc4cc3[nH]2)cc1)c1cccc(Br)c1 | 124% |
| CCOc1ccccc1CNC(=O)C1c2ccccc2C(=O)N(CC(C)C)C1c1cccs1 (stereo not given) | 78.8% |
| Cc1cc(NC(=O)c2ccc(-c3ccccc3)cc2)no1 | 69.1% |
| Cc1ccc(-c2nc3ccccc3o2)cc1NCc1cc(Cc2ccccc2)ccc1O | 77.3% |
| Oc1ccc(-c2nc(-c3ccc4oc5ccc(-c6[nH]c(-c7ccc(O)cc7)nc6-c6ccccc6)cc5c4c3)c(-c3ccccc3)[nH]2)cc1 | 124% |
| CC(=O)c1sc(NC(=O)Nc2ccc(C)cc2C)nc1C | 68.1% |
| CCN(CC)CCCNc1ccnc2cc3ccccc3cc12 | 139% |
| FC(F)(F)c1ccc(Nc2nnnc3ccccc23)cc1 | 44% |
| CCCCNc1nc(NC(C)(C)C)nc(NC(C)(C)C)n1 | 116% |
| Nc1ccc(-c2nc3cc(Oc4ccc(Oc5ccc6[nH]c(-c7ccc(N)cc7)nc6c5)cc4)ccc3[nH]2)cc1 | 74.1% |
| O=C(NC1CCN(Cc2ccccc2)CC1)c1cc(-c2cccnc2)nc2ccc(Cl)cc12 | 137% |
| CCCC(c1nnnn1C1CCCCC1)N1CCN(C(=O)c2ccco2)CC1 (stereo not given) | 115% |
| CCOC(=O)c1cnc2ccc(Cl)cc2c1NCCCN(C)C | 147% |
| CN(C)CCCNCc1ccc(-c2ccc(F)c(Cl)c2)o1 | 123% |
| CCOc1cc(Br)c(C(C)NC(=O)c2cccc(OC)c2)cc1OCC (stereo not given) | 115% |
| COc1cc2c(cc1OC)C1=NNC(=O)C1=NC(C)(C)C2 | 42.2% |
| CCCCCCn1c(=N)n(CC(O)COc2cccc(C)c2)c2ccccc21 (stereo not given) | 96.7% |
| O=C(Nc1ccc(CN2CCOCC2)cc1)c1ccc(-c2ccc(Br)cc2)o1 | 89.4% |
| CCOc1ccc2c(c1)CN(Cc1ccc(Cl)cc1)CO2 | 155% |
